Source: PubChem BioAssay AID686996 (Broad Institute, 2013)
In all, about 350,000 compounds went through this assay and about 1,900 (0.54%) were called active.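 How the source made its calls: active means mean inhibition across replicates at least about 35%, with every replicate also reaching that limit (limit read from the data); inconclusive means only one of the two criteria met; inactive means neither criterion met.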 Only a selection was taken, and actives are over-represented in it overall.

Target: Caspase-6 (Homo sapiens) (UniProt P55212)
Sequence (P55212 24-179 limits assumed): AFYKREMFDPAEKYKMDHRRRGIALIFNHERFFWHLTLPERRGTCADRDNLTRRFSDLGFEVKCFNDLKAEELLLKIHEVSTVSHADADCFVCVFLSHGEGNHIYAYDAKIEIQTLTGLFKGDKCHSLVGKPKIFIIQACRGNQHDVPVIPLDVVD
Sequence (P55212 194-293 limits assumed): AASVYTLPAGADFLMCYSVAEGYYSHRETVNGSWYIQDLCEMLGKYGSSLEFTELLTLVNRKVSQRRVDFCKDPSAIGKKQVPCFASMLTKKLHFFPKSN
Assay: human caspase-6 inhibitors, primary screen, biochemical, VEID-R110 fluorescence, single point, set 2 (AID 686996);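 further: 0% = median of neutral control wells and 100% = no fluorescence left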
Conditions: purified caspase-6, Z-VEID-R110 cleavage fluorescence; at 12.5 µM; active compounds read high

inhibition, active:
C[C@@H]1C[C@@H]2O[C@H]2/C=C\C=C\C(=O)Cc2c(Cl)c(O)cc(O)c2C(=O)O1 37.4%
Cc1nnc(SCC(=O)Nc2ccc(S(=O)(=O)Nc3ccc(Cl)nn3)cc2)s1 35.3%
COC(=O)C(=Nc1ccccc1)/C(C(=O)C(=O)N(C)c1ccccc1)=C(\O)c1ccc(Cl)cc1 40.1%

inhibition, inactive:
COc1ccc(NS(=O)(=O)c2ccc(Oc3c(C#N)cccc3C#N)cc2)cc1 -1.42%
N#C[C@H]1[C@@H](c2ccccc2C2=CCCC2)[C@H](CO)N1C(=O)c1cccc(F)c1 0.224%
COc1ccc(NC(=O)N[C@H]2CC[C@@H](CCNS(=O)(=O)c3cccc(Cl)c3)O[C@H]2CO)cc1 -1.94%
O=C(C1=C[C@@H](c2ccccc2)C[C@@H](OCCCCO)O1)N1CCN(Cc2ccccc2)CC1 -1.99%
CNC[C@@H]1OCCCC[C@@H](C)Oc2ccc(NS(C)(=O)=O)cc2C(=O)N([C@H](C)CO)C[C@@H]1C -3.75%
O=C(O)CSc1ccc(S(=O)(=O)N2CCCC2)cn1 -0.751%
COc1cccc(CNC(=O)[C@H]2CCCN2C(=O)[C@H]2CCCN2C(=O)C2CCCCC2)c1 5.61%
C[C@@H]1CN([C@H](C)CO)C(=O)c2cc(C#CC3CC3)cnc2O[C@@H]1CN(C)Cc1ccccn1 -0.477%
O=C(Cc1ccc(Br)cc1)NCCc1ccccc1 0.216%
CN(C)CCCNC(=O)C[C@H]1CC[C@H]2[C@@H](COC[C@H](O)CN2C(=O)c2ccncc2)O1 0.773%
COc1ccc(OC)c(NC(=O)Cc2cccs2)c1 25.5%
COc1ccc(C(=O)N2C[C@@H]3[C@H](c4ccccc42)[C@H](CO)N3Cc2ccc3c(c2)OCO3)cc1 -0.922%
Cc1nnc(SC(C)C(=O)Nc2ccc(S(=O)(=O)NC3CCCCC3)cc2)s1 (stereo unspecified) 3.47%
O=C(O)Cn1cnc2c(NCc3ccccc3)ncnc21 -2.69%
C[C@H](CO)N1C[C@H](C)[C@@H](CN(C)Cc2cccc(F)c2)Oc2cc(C#CC3CC3)ccc2S1(=O)=O 0.411%
CCNC(=O)C[C@@H]1CC[C@H]2[C@@H](COc3ccc(NC(=O)NC(C)C)cc3C(=O)N2C)O1 0.619%
O=C(C[C@H]1CC[C@@H](NC(=O)Nc2ccc(F)cc2)[C@H](CO)O1)NCc1cccc(F)c1 -1.29%
C[C@@H]1CN([C@@H](C)CO)C(=O)c2cccc(NC(=O)Nc3ccc4c(c3)OCO4)c2O[C@H]1CN(C)C(=O)Nc1cccc2ccccc12 -2.55%
